RPL19A-GFP yeast: RPL19A-GFP expression modulators in yeast, primary screen, cell-based, S. cerevisiae, multiplex flow cytometry, MLPCN; actives 0.3% (n = 330,000); S. cerevisiae RPL19A-GFP strain, 3 h; stronger effect = lower value; percent response vs DMSO, % at 10 µM;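 active = percent response vs DMSO below 50%; inconclusive = fewer than 70 events counted for the yeast strain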;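 also: median channel GFP fluorescence of the barcoded RPL19A-GFP strain; ratio of sample median GFP to plate DMSO average so 100% = DMSO; lower means less RPL19A-GFP as with rapamycin TOR inhibition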
CIT2 TOR yeast: modulators of CIT2-GFP expression in yeast, primary screen, S. cerevisiae, GFP fusion, multiplex flow cytometry, MLPCN library; S. cerevisiae CIT2-GFP strain, 3 h; 100 means same as DMSO wells; GFP response vs DMSO, % at 10 µM; actives 0.065% (n = 320,000); AID 2029, 2009;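 active = GFP response relative to DMSO above a set limit, near the screen mean plus 3 SD, cut at about 150% in these data; inconclusive = Fewer than 70 cells measured for a yeast strain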;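 also: ratio of well median GFP fluorescence to mean of DMSO wells on the plate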
LAP4-GFP MLPCN: modulators of LAP4-GFP expression in yeast, primary screen, S. cerevisiae, multiplex flow cytometry, MLPCN library; 3 h; median GFP as percent of DMSO wells; AID 2023, 2009; GFP response vs DMSO, % at 10 µM; actives 0.34% (n = 320,000);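 active = GFP response vs DMSO above a set limit, about the screen mean plus 3 SD, cut at about 150% in these data; inconclusive = under 70 cell events counted for the yeast strain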
MEP2-GFP yeast: modulators of MEP2-GFP levels in yeast, primary screen, S. cerevisiae, multiplex flow cytometry, MLPCN library. S. cerevisiae MEP2-GFP strain, 3 h; 100% = DMSO control level. GFP response vs DMSO, % at 10 µM. actives 0.51% (n = 330,000);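 active = GFP response versus DMSO above a set limit, roughly screen mean plus 3 SD, cut at about 180% in these data; inconclusive = fewer than 70 cells counted for a yeast strain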;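 also: median GFP fluorescence of the barcode-gated MEP2-GFP cells per well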
AGP1 TOR yeast: modulators of AGP1-GFP expression in yeast TOR pathway, primary screen, cell-based, multiplex flow cytometry, S. cerevisiae, MLPCN library; actives 0.02% (n = 320,000); 3 h; GFP as percent of DMSO wells; GFP response vs DMSO, % at 10 µM;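 active = GFP response relative to DMSO above a set limit, near screen average plus 3 SD, cut at about 150% in these data; inconclusive = fewer than 70 cells counted for the yeast strain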;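 also: median GFP channel fluorescence of the gated AGP1 strain per well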
Active calls of the source: *; [ ] = dose if it differs, or a comment. Hits are enriched below; roughly 0.93% of the tested compounds scored in any of these assays.

Nc1nnc(SCc2ccccc2Cl)s1 was read as RPL19A-GFP yeast 46*[may fluoresce violet], CIT2 TOR yeast inconclusive, LAP4-GFP MLPCN 88, MEP2-GFP yeast 222*[may fluoresce violet] and AGP1 TOR yeast inconclusive.
Screening c1ccc(N2CCN(Cc3ccnc4ccccc34)CC2)cc1 returned RPL19A-GFP yeast 102, CIT2 TOR yeast 108, LAP4-GFP MLPCN 98 and MEP2-GFP yeast 100.
For CCOC(=O)C1CCCN(c2c(C(=O)c3ccccc3)cnc3ccccc23)C1 (stereo not given) the results were RPL19A-GFP yeast 112, CIT2 TOR yeast 190*, LAP4-GFP MLPCN 128, MEP2-GFP yeast 195* and AGP1 TOR yeast 104.
For OC(CNCC1CCCCC1)COc1ccccc1 (stereo not given) the results were RPL19A-GFP yeast 49*[may fluoresce violet], CIT2 TOR yeast inconclusive, LAP4-GFP MLPCN 63, MEP2-GFP yeast 362*[may fluoresce violet] and AGP1 TOR yeast inconclusive.
CC(=O)c1c(C)[nH]c(C(=O)NCc2ccccc2F)c1C was read as RPL19A-GFP yeast 28*[may fluoresce violet], CIT2 TOR yeast inconclusive, LAP4-GFP MLPCN 79, MEP2-GFP yeast inconclusive and AGP1 TOR yeast inconclusive.
`COc1ccc(-c2[nH]ncc2CN(CC2CCC(=O)N2)C(C)C)cc1F` (stereo not given) gave RPL19A-GFP yeast 105, CIT2 TOR yeast 115, LAP4-GFP MLPCN 112, MEP2-GFP yeast 101 and AGP1 TOR yeast 112.
Screening CCCOC(=O)c1ccc(NC(=O)CC(C)(C)C)cc1 returned RPL19A-GFP yeast 102, CIT2 TOR yeast 97, LAP4-GFP MLPCN 103, MEP2-GFP yeast 102 and AGP1 TOR yeast 102.
Screening Cc1cc(C)nc(S/C=C/C(=O)c2ccccc2F)n1 returned RPL19A-GFP yeast 100, CIT2 TOR yeast 110, LAP4-GFP MLPCN 182*, MEP2-GFP yeast 98 and AGP1 TOR yeast 112.
`C=C1CCN([C@H](C(=O)OCc2ccc(C)cc2)C(C)C)S(=O)(=O)c2ccccc21` gave RPL19A-GFP yeast 94, CIT2 TOR yeast 91, LAP4-GFP MLPCN 106, MEP2-GFP yeast 95 and AGP1 TOR yeast 85.
`O=C(Oc1ccc(Cl)c2cccnc12)c1cccc([N+](=O)[O-])c1` gave RPL19A-GFP yeast 93, CIT2 TOR yeast 85, LAP4-GFP MLPCN 96, MEP2-GFP yeast 91 and AGP1 TOR yeast 88.
Screening COC(=O)c1ccc(OCC(=O)NC2CCCCCCC2)cc1 returned RPL19A-GFP yeast 102, CIT2 TOR yeast 102, LAP4-GFP MLPCN 107, MEP2-GFP yeast 99 and AGP1 TOR yeast 98.
For O=C(C1CC1)N1CCc2cc(Br)cc(S(=O)(=O)NCc3ccccn3)c21 the results were RPL19A-GFP yeast 42*[may fluoresce violet], CIT2 TOR yeast inconclusive, LAP4-GFP MLPCN 90, MEP2-GFP yeast 202*[may fluoresce violet] and AGP1 TOR yeast inconclusive.
CN(C)S(=O)(=O)c1cc(NC(=O)CN2CCOCC2)ccc1Cl was read as RPL19A-GFP yeast 103, CIT2 TOR yeast 210*, LAP4-GFP MLPCN 202*, MEP2-GFP yeast 241* and AGP1 TOR yeast 91.
Screening Cc1ccc2c(CC(=O)O)coc2c1C returned RPL19A-GFP yeast 101, CIT2 TOR yeast 100, LAP4-GFP MLPCN 102, MEP2-GFP yeast 100 and AGP1 TOR yeast 103.
`CC1CCCCN1C(=O)CCNS(=O)(=O)c1ccc2c(c1)c(=O)n(C)c(=O)n2C` (stereo not given) gave RPL19A-GFP yeast 95, CIT2 TOR yeast 100, LAP4-GFP MLPCN 91, MEP2-GFP yeast 96 and AGP1 TOR yeast 94.
Screening CC(C)(CO)NC(=O)C(Cc1ccccc1)N1C(=O)c2ccccc2C1=O (stereo not given) returned RPL19A-GFP yeast 104, CIT2 TOR yeast 100, LAP4-GFP MLPCN 87, MEP2-GFP yeast 105 and AGP1 TOR yeast 95.
`CCc1c(C#N)c(SCCC(=O)Nc2ccc(F)cc2)nc2c1C(=O)CC(C)(C)C2` gave RPL19A-GFP yeast 104, CIT2 TOR yeast 105, LAP4-GFP MLPCN 104, MEP2-GFP yeast 103 and AGP1 TOR yeast 105.
`Cc1c(C(=O)N2CCCCCC2)nnn1-c1nonc1N` gave RPL19A-GFP yeast 64, CIT2 TOR yeast inconclusive, LAP4-GFP MLPCN 85 and MEP2-GFP yeast 182*[may fluoresce violet].
Screening COc1cccc(OCC(=O)N2CCCc3ccccc32)c1 returned RPL19A-GFP yeast 86, CIT2 TOR yeast 103, LAP4-GFP MLPCN 144, MEP2-GFP yeast 222* and AGP1 TOR yeast 121.
COc1ccc(-c2[nH]ncc2-c2ccc(Cl)cc2)c(O)c1 was read as RPL19A-GFP yeast 77, CIT2 TOR yeast 91, LAP4-GFP MLPCN 153*, MEP2-GFP yeast 83 and AGP1 TOR yeast 68.
`CCN(C(=O)COC(=O)c1ccc2c(=O)n3c(nc2c1)CCC3)C1CCS(=O)(=O)C1` (stereo not given) gave RPL19A-GFP yeast 101, CIT2 TOR yeast 105, LAP4-GFP MLPCN 99, MEP2-GFP yeast 102 and AGP1 TOR yeast 101.
For CCc1ccccc1OCc1nnc(N)s1 the results were RPL19A-GFP yeast 79, CIT2 TOR yeast 84, LAP4-GFP MLPCN 183*, MEP2-GFP yeast 106 and AGP1 TOR yeast 105.
Screening Cc1cc(NC(=O)CSc2nnc(C(F)(F)F)n2C)no1 returned RPL19A-GFP yeast 95, CIT2 TOR yeast 87, LAP4-GFP MLPCN 94, MEP2-GFP yeast 98 and AGP1 TOR yeast 92.
Screening O=C(Nc1ccccc1)C(O)C(O)C(=O)Nc1ccccc1 (stereo not given) returned RPL19A-GFP yeast 98, CIT2 TOR yeast 98, LAP4-GFP MLPCN 106, MEP2-GFP yeast 113 and AGP1 TOR yeast 102.
`Cn1c(=O)n(C)c2cc(N3CCOCC3)c(NC(=O)c3cccc(Cl)c3)cc21` gave RPL19A-GFP yeast 99, CIT2 TOR yeast 105, LAP4-GFP MLPCN 99, MEP2-GFP yeast 102 and AGP1 TOR yeast 103.
For NCCC1CCCC(CCN)N1 (stereo not given) the results were RPL19A-GFP yeast inconclusive, CIT2 TOR yeast 86, LAP4-GFP MLPCN 454*[may fluoresce red], MEP2-GFP yeast 110 and AGP1 TOR yeast 85.
For COCCNc1nc2c(-c3cccc(C(F)(F)F)c3)nnn2c2ccccc12 the results were RPL19A-GFP yeast 95, CIT2 TOR yeast 97, LAP4-GFP MLPCN 106, MEP2-GFP yeast 114 and AGP1 TOR yeast 94.
CCCCC(CC)CNC(=O)C(=O)c1ccccc1NC(C)=O (stereo not given) was read as RPL19A-GFP yeast 41*[may fluoresce violet], CIT2 TOR yeast inconclusive, LAP4-GFP MLPCN 92, MEP2-GFP yeast 191*[may fluoresce violet] and AGP1 TOR yeast 17.
Screening CS/C(=N\S(=O)(=O)c1ccc(Cl)cc1)c1ccccc1 returned RPL19A-GFP yeast 97, CIT2 TOR yeast 91, LAP4-GFP MLPCN 100, MEP2-GFP yeast 97 and AGP1 TOR yeast 91.

Source: PubChem
